# Measured values taken from PubChem BioAssay (Tox21).
# “And” between values parts separate entries of the source, which are not always exact repeats. Equal values may be shown once. Records with an inconclusive call do not appear. Entries that show only a call come without a potency. The source made the active and inactive calls. Unless noted, calls follow the shape of the dose curve; as a rule, active = well fitted curve in the direction sought with a large enough effect in the repeat runs; inconclusive = weak or mixed curves; inactive = no such curve, though single readings can be large; an effect the other way counts as inactive or inconclusive.
# How the values were obtained:
# [1] = qHTS assay to test for compound auto fluorescence at 535 nm (green) in HEK293 cells (AID 720680)
# [2] = qHTS assay to test for compound auto fluorescence at 460 nm (blue) in HEK293 cell free culture (AID 720681)
# Summary of the method: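 Test compounds were pinned into cell-free culture medium (DMEM with 10% FBS) and fluorescence was read directly at Ex/Em 405/460 nm. Signals were expressed as fluorescence equivalents of triamterene, with DMSO vehicle as control.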
# [3] = qHTS assay to test for compound auto fluorescence at 535 nm (green) in HEK293 cell free culture (AID 720682)
# Summary of the method: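 Using fluorescein as calibrant, autofluorescence was quantified at 485/535 nm in cell-free DMEM containing 10% FBS after pintool addition of compound or vehicle.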
# [4] = qHTS assay to test for compound auto fluorescence at 590 nm (red) in HEK293 cell free culture (AID 720683)
# Summary of the method: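 Tox21 10K library compounds were pinned into cell-free DMEM with 10% FBS and fluorescence was read at excitation 540 nm. Activity is expressed as Rose Bengal sodium equivalency.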
# [5] = qHTS assay to test for compound auto fluorescence at 590 nm (red) in HepG2 cell free culture (AID 720684)
# Summary of the method: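 Readout: intrinsic compound fluorescence at 590 nm emission after 540 nm excitation, scaled to Rose Bengal sodium. Matrix was cell-free MEM with 10% FBS; DMSO vehicle wells served as control.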
# [6] = qHTS assay to test for compound auto fluorescence at 460 nm (blue) in HepG2 cell free culture (AID 720685)
# Summary of the method: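 Cell-free plates of MEM plus 10% FBS received 23 nL compound or DMSO vehicle; blue-channel (405/460 nm) intensity scored against triamterene as reference fluorophore.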
# [7] = qHTS assay to test for compound auto fluorescence at 535 nm (green) in HepG2 cell free culture (AID 720686)
# [8] = qHTS assay to test for compound auto fluorescence at 460 nm (blue) in HepG2 cells (AID 720687)
# Summary of the method: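 Cells (2,000/well in MEM with 10% FBS) attached overnight at 37 C, then were exposed to compound or DMSO for 1 hr at 37 C, 5% CO2. Fluorescence read at Ex/Em 405/460 nm, expressed as triamterene-equivalent signal.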
# [9] = qHTS assay to identify small molecule antagonists of the glucocorticoid receptor (GR) signaling pathway - cell viability counter screen (AID 720693); also: nearly all actives have a fitted effect of over 55% in size; also: potency is read from the fitted curve at half-maximal effect
# [10] = qHTS assay for identifying genotoxic compounds that show differential cytotoxicity against isogenic chicken DT40 cell lines with known DNA damage response pathways - wild type cell line (AID 743012); also: nearly all actives have a fitted effect of over 60% in size; also: potency is read from the fitted curve at half-maximal effect
# Summary of the method: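 Viability by ATP luminescence (CellTiter-Glo, 30 min RT) after 40 h compound treatment at 37 C/5% CO2, using 300 parental DNA repair-proficient DT40 cells per well.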
# [11] = qHTS assay for identifying genotoxic compounds that show differential cytotoxicity against isogenic chicken DT40 cell lines with known DNA damage response pathways - Rev3 mutant cell line (AID 743014); also: nearly all actives have a fitted effect of over 55% in size; also: potency is read from the fitted curve at half-maximal effect
# [12] = qHTS assay for identifying genotoxic compounds that show differential cytotoxicity against isogenic chicken DT40 cell lines with known DNA damage response pathways - Rad54/Ku70 mutant cell line (AID 743015); also: nearly all actives have a fitted effect of over 60% in size; also: potency is read from the fitted curve at half-maximal effect
# [13] = biological target: Androgen receptor (Homo sapiens) (UniProt P10275); test: qHTS assay to identify small molecule agonists of the androgen receptor (AR) signaling pathway (AID 743036; active = well fitted activation curve with a large enough effect in the signal ratio in the repeat runs, with a control signal flat, not every such curve was filed as active; the % refers to the signal ratio)
# Summary of the method: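 In this Tox21 qHTS, 2,000 HEK293 AR-bla cells per well were incubated with compounds for 16 h at 37C and 5% CO2. Fluorescence intensity was recorded 2 h after adding LiveBLAzer B/G FRET substrate at room temperature.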
# [14] = biological target: Androgen receptor (Homo sapiens) (UniProt P10275); test: qHTS assay to identify small molecule agonists of the androgen receptor (AR) signaling pathway using the MDA cell line (AID 743040; also: nearly all actives have a fitted effect of over 20% in size)
# Summary of the method: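 Agonist activity is measured as luciferase luminescence in human MDA-kb2 cells whose MMTV reporter responds to both AR and GR. Compounds in DMSO incubate 16 h at 37C, 0% CO2, and ONE-Glo is read after 30 min.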
# [15] = qHTS assay to identify small molecule antagonists of the androgen receptor (AR) signaling pathway using the MDA cell line - cell viability counter screen (AID 743041; also: nearly all actives have a fitted effect of over 45% in size; also: potency is read from the fitted curve at half-maximal effect)
# Summary of the method: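 qHTS viability read-out; MDA-kb2 AR-luc; R1881-stimulated; 16 h exposure at 37C, 0% CO2; CellTiter-Fluor, 30 min; fluorescence intensity.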
# [16] = biological target: Androgen receptor (Homo sapiens) (UniProt P10275); test: qHTS assay to identify small molecule antagonists of the androgen receptor (AR) signaling pathway using the MDA cell line (AID 743042; also: potency is read from the fitted curve at half-maximal effect; nearly all actives have a fitted effect of over 55% in size)
# Summary of the method: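 MDA-kb2 cells (human breast carcinoma, stably carrying an MMTV-luciferase reporter responsive to AR and GR) were plated at 3,000 cells/well and preincubated 5 hr at 37C, then given compound plus R1881 agonist for 16 h. ONE-Glo luminescence was read.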
# [17] = qHTS assay to identify small molecule antagonists of the androgen receptor (AR) signaling pathway - cell viability counter screen (AID 743033; also: nearly all actives have a fitted effect of over 45% in size)
# Sequence of Androgen receptor (Homo sapiens) (P10275 whole entry, looked up): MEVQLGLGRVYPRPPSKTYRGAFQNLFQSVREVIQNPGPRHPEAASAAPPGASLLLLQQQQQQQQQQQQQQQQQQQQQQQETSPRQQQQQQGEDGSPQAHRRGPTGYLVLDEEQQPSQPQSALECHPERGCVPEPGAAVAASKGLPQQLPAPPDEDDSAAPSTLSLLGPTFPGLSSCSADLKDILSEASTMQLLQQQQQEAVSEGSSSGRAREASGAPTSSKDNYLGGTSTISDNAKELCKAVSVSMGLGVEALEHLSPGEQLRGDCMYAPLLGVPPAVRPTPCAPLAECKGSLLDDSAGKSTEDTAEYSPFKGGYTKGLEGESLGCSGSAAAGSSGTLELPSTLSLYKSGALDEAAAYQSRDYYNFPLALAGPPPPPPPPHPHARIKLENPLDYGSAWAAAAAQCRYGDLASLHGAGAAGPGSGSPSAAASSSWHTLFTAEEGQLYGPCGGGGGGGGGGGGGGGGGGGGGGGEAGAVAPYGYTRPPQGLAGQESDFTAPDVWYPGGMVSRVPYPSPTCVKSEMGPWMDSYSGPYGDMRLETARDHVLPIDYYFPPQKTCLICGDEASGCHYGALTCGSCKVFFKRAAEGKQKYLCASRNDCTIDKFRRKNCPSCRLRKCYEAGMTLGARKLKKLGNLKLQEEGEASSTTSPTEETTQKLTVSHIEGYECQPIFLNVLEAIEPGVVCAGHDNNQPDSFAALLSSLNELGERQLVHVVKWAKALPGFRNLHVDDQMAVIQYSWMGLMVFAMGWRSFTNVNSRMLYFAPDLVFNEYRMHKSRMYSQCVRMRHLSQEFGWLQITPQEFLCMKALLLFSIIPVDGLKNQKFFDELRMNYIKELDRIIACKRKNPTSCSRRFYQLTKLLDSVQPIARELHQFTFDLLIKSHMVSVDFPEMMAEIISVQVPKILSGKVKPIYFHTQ
SMILES,Potency [1],Potency [2],Potency [3],Potency [4],Potency [5],outcome [6],Potency [7],outcome [8],Potency [9],Potency [10],Potency [11],Potency [12],Potency [13],Potency [14],Potency [15],Potency [16],Potency [17]
NC(=S)N=Nc1ccc(NN=C(N)N)cc1,inactive,inactive,inactive,inactive,inactive,inactive,inactive,inactive,inactive,2.66 µM (active),5.96 µM (active),5.31 µM (active),inactive,inactive,26.6 µM (active),29.8 µM (active),
CC(C)(C)CC(C)(C)c1cc(Cc2cc(C(C)(C)CC(C)(C)C)cc(-n3nc4ccccc4n3)c2O)c(O)c(-n2nc3ccccc3n2)c1,inactive,inactive,inactive,inactive,inactive,inactive,inactive,inactive,inactive,inactive,inactive,inactive,,,inactive,,inactive
COc1ccc(C[C@H](N)C(=O)N[C@H]2[C@@H](O)[C@H](n3cnc4c(N(C)C)ncnc43)O[C@@H]2CO)cc1,inactive,inactive,inactive,inactive,inactive,inactive,inactive,inactive,4.77 µM (active),0.841 µM (active),0.75 µM (active),inactive,,,7.5 µM (active),,
COc1c(O[C@@H]2O[C@H](CO)[C@@H](O)[C@H](O)[C@H]2O)cc2c(c1OC)-c1ccc(SC)c(=O)cc1[C@@H](NC(C)=O)CC2,inactive,inactive,inactive,inactive,inactive,inactive,inactive,inactive,inactive,inactive,inactive,inactive,,,inactive,,inactive
CC(=O)N[C@@H](CC(=O)N[C@@H](CCC(=O)O)C(=O)O)C(=O)O,inactive,inactive,inactive,inactive,inactive,inactive,inactive,inactive,inactive,inactive,inactive,inactive,,,inactive,,inactive
N=C(N)c1ccc(OCCCOc2ccc(C(=N)N)cc2Br)c(Br)c1,inactive,inactive,inactive,inactive,inactive,inactive,inactive,inactive,inactive,5.96 µM (active),8.41 µM (active),6.68 µM (active),,,inactive,,inactive
COc1cc([C@@H]2c3cc4c(cc3C(O[C@@H]3O[C@@H]5CO[C@@H](C)O[C@H]5[C@H](O)[C@H]3O)C3COC(=O)[C@@H]32)OCO4)cc(OC)c1OP(=O)(O)O (some centres not stated),inactive,inactive,inactive,inactive,inactive,inactive,inactive,inactive,inactive,531 nM (active) and 750 nM (active),1.68 µM (active) and 2.37 µM (active),53.1 nM (active) and 75 nM (active),,,inactive,,inactive
OC1OC[C@@H](O)[C@H](O)[C@@H]1O (some centres not stated),inactive,inactive,inactive,inactive,inactive,inactive,inactive,inactive,inactive,inactive,inactive,inactive,,,inactive,,inactive
CC(O)CN(C)C (configuration not stated),inactive,inactive,inactive,inactive,inactive,inactive,inactive,inactive,inactive,inactive,inactive,inactive,,,inactive,,inactive
C=CCOc1ccc(CC(=O)O)cc1Cl,inactive,inactive,inactive,inactive,inactive,inactive,inactive,inactive,inactive,inactive,inactive,inactive,,,inactive,,inactive
CO[C@H]1C[C@H](O[C@H]2[C@H](C)O[C@@H](O[C@@H]3/C(C)=C/C[C@@H]4C[C@@H](C[C@]5(C=C[C@H](C)[C@@H](C6CCCCC6)O5)O4)OC(=O)[C@@H]4C=C(C)[C@@H](O)[C@H]5OC/C(=C\C=C\[C@@H]3C)[C@]54O)C[C@@H]2OC)O[C@@H](C)[C@@H]1O,inactive,inactive,inactive,inactive,inactive,inactive,inactive,inactive,7.56 µM (active),5.31 µM (active),6.68 µM (active),5.96 µM (active),,,inactive,,inactive
C[C@]12CC[C@@H]3c4ccc(O)cc4CC[C@H]3[C@@H]1CC[C@@H]2OP(=O)(O)O,inactive,inactive,inactive,inactive,inactive,inactive,inactive,inactive,inactive,inactive,inactive,inactive,,,inactive,,inactive
Cc1ccc(C2(O)CCN(CCCC(=O)c3ccc(F)cc3)CC2)cc1,inactive,inactive,inactive,inactive,inactive,inactive,inactive,inactive,inactive,11.9 µM (active),11.9 µM (active),10.6 µM (active),,,inactive,,inactive
CCN(CC)CCOc1ccc2nc(N(C)C)sc2c1,inactive,inactive,inactive,inactive,inactive,inactive,inactive,inactive,inactive,1.19 µM (active),1.68 µM (active),2.11 µM (active),,,inactive,,inactive
